The whole screen tested about 310,000 compounds, of which about 14,000 (4.5%) showed an effect of 50% or more. Effects have a minus sign here. This excerpt belongs to a sample that is enriched for strong results.
Biological target: human ether-à-go-go-related gene (hERG) potassium channel (human, UniProt Q12809)
Experiment: primary screen, population patch clamp on CHO cells stably expressing hERG; higher = less effect of the substance
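Note: peak tail current of the secondary pulse compared with the same well before compound.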

Sequence of human ether-à-go-go-related gene (hERG) potassium channel (Q12809 whole entry, looked up): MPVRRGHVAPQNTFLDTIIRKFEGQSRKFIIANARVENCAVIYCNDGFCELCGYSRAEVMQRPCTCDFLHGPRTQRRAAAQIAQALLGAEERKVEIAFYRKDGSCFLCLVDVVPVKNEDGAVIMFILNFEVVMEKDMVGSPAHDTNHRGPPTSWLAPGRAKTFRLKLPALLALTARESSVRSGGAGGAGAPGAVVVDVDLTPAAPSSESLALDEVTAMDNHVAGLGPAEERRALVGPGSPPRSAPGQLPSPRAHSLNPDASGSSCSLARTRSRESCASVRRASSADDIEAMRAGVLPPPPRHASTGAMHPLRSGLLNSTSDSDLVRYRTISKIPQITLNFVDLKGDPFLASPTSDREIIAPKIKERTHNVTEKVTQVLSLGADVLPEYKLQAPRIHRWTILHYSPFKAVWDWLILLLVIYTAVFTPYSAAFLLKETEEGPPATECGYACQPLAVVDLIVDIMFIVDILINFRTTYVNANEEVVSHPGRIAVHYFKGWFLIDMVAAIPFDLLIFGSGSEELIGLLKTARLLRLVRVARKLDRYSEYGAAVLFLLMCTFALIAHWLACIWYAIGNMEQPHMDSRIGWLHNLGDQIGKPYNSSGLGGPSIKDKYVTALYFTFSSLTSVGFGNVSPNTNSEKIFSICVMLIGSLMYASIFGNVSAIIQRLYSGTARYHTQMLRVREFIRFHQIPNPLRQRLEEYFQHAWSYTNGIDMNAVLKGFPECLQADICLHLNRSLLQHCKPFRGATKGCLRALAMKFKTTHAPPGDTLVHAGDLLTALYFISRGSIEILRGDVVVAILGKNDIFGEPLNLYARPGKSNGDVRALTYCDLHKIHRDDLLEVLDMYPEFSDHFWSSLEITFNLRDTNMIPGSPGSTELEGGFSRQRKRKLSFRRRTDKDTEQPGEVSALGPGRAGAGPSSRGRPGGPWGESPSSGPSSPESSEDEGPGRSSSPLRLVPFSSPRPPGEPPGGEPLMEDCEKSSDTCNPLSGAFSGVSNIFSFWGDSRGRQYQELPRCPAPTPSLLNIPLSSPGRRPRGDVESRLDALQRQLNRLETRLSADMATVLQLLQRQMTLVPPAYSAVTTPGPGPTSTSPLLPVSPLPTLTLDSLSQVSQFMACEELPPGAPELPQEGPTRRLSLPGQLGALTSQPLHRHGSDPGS

Point of comparison: `O=C(CN1CCCCC1)Nc1ccccc1NC(=O)CN1CCCCC1`, “hERG current change (%, negative = inhibition) at 10uM” value 3.83%. Against it:
- CC(C)C(NC(=O)c1ccccc1F)C(=O)OCC(=O)c1ccc(F)cc1 (stereo not shown) — lower, -9.49%
- CCOC(=O)c1sc(-c2ccccc2)cc1NC(=O)CSc1nnnn1C — lower, -1.13%
- COc1ccccc1/C=C1/C(=O)ON=C1C — higher, 12.5%
- COc1cccc(NC(=S)C(C#N)=C2N(C)c3ccccc3N2C)c1 — higher, 4.88%
- CCn1c(=O)cc(SCC(=O)N2CCCCC2)c2ccccc21 — lower, -7.44%
- COC(=O)c1ccc(Oc2nc(NC(C)(C)C)nc(N3CCOCC3)n2)cc1 — lower, -16.1%
- Cc1ccc(-n2c(SCC(=O)Nc3ccc(N4CCOCC4)cc3)nc3ccccc3c2=O)cc1 — higher, 6.08%
- COC(=O)c1ccc2c(=O)n(CCN3CCOCC3)c(SCC(=O)Nc3cccc(OC)c3)nc2c1 — lower, -37.9%
- COC(=O)c1ccc2c(=O)n(CCN3CCOCC3)c(SCC(=O)Nc3ccc(C)cc3)nc2c1 — lower, -69.5%
- CCOC(=O)CSc1nc2cc(C(=O)OC)ccc2c(=O)n1CCN1CCOCC1 — lower, -38.4%
- CCOC(=O)CSc1nc2ccccc2c(=O)n1CC(C)C — lower, -35.3%
- CCOC(=O)CSc1nc2ccccc2c(=O)n1CCN1CCOCC1 — lower, -50.3%
- COC(=O)c1ccc2c(=O)n(CCN3CCOCC3)c(SCC(=O)Nc3ccccc3Cl)nc2c1 — lower, -33.4%
- Cc1ccc(NC(=O)CSc2nc3ccccc3c(=O)n2CC2CCCO2)cc1 (stereo not shown) — lower, 0.693%
- Cc1ccc(NC(=O)CSc2nc3ccccc3c(=O)n2CCCC(=O)NCCCN2CCOCC2)cc1 — lower, -52.6%
- CN(C)c1cc[n+](CC(O)C[n+]2ccc(N(C)C)cc2)cc1.[O-][Cl+3]([O-])([O-])[O-] — higher, 15.9%
- CCCN(CCC)S(=O)(=O)c1ccc(N2CCCC2=O)c([N+](=O)[O-])c1 — lower, -19.3%
- COc1cccc(/C=N/NC(=O)CCNc2n[nH]c(=O)[nH]c2=O)c1OC — higher, 15.9%
- COc1cccc(NC(=O)c2ccccc2N2C(=O)C3C4C=CC(C4)C3C2=O)c1 (stereo not shown) — lower, -1.23%
- CCN(CC(=O)NC(=O)NCc1ccccc1)Cc1ccccc1 — lower, -20.6%
- CCN(CC)CC(=O)NN(Cc1ccccc1)c1ccccc1.O=C(O)C(=O)O — lower, -73.6%
- O=C(CN1CCCCC1)NN(Cc1ccccc1)c1ccccc1.O=C(O)C(=O)O — lower, -73.3%
- CC(C)(O)C(=O)NN(Cc1ccccc1)c1ccccc1 — higher, 16.2%
- O=C(CN1CCCCCC1)Nc1ccccc1F.O=C(O)C(=O)O — higher, 9.38%
- O=C(CN1CCCCCC1)NN(Cc1ccccc1)c1ccccc1.O=C(O)C(=O)O — lower, -72.3%
- CN1CCN(CC(=O)NN(Cc2ccccc2)c2ccccc2)CC1.O=C(O)C(=O)O — lower, -14.2%
- O=C(CN1CCCCC1)NC(=O)NCc1ccccc1 — higher, 14.3%

From paper PMC4336329 (PLoS ONE, 2015)
